Experiment [1] can be described thus: NCI Yeast Anticancer Drug Screen. Data for the rad50 strain (AID 155).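 Note: 0% = growth of vehicle-only cultures of the same strain.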 The conditions noted are these: S. cerevisiae rad50 strain growth inhibition, active compounds read high; at 50.0 µM unless noted. The essentials:
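Yeast carrying a defined DNA repair defect were exposed to test compounds, and growth was compared with vehicle-treated controls to give percent inhibition.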

Experiment [2] is described as follows: NCI Yeast Anticancer Drug Screen. Data for the mec2-1 strain (AID 157). Conditions: S. cerevisiae mec2-1 strain, active compounds read high; at 50.0 µM unless noted. Put shortly:
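Compounds were applied to mec2-1 yeast cells. Their growth was then compared with that of vehicle-treated cultures to give growth inhibition.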

A short description of experiment [3]: NCI Yeast Anticancer Drug Screen. Data for the sgs1 mgt1 strain (AID 161).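 Note: 0% = growth of cultures given vehicle only.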 Conditions: S. cerevisiae sgs1 mgt1 strain, active compounds read high; at 50.0 µM unless noted. Put shortly: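 Compounds are added to genetically altered yeast, and growth is compared with cultures given vehicle alone to give percent inhibition.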
A short description of experiment [4]: NCI Yeast Anticancer Drug Screen. Data for the cln2 rad14 strain (AID 165).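 Note: 0% = growth equal to vehicle treated cultures.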 Conditions: S. cerevisiae cln2 rad14 strain, active compounds read high; at 50.0 µM unless noted. Put shortly:
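Strain: cln2 rad14 yeast, altered in cell cycle control and DNA damage repair. Read-out: growth inhibition vs vehicle.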

Experiment [5] in a line: NCI Yeast Anticancer Drug Screen. Data for the bub3 strain (AID 167). Conditions: S. cerevisiae bub3 mutant strain, active compounds read high; at 50.0 µM unless noted. The essentials: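 Compounds were applied to a genetically altered yeast strain carrying a cell-cycle control defect. Growth inhibition was scored against vehicle-treated controls.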
Experiment [6] in a line: NCI Yeast Anticancer Drug Screen. Data for the mlh1 rad18 strain (AID 175). The conditions noted are these: S. cerevisiae mlh1 rad18 strain growth inhibition, active compounds read high; at 50.0 µM unless noted. Put shortly:
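A repair-deficient yeast strain is exposed to test compound, and growth is scored relative to vehicle-treated controls.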

The source of these data is PubChem BioAssay (NCI).

The panel holds about 79,000 compounds, 15% with a hit somewhere; the sample as a whole holds those more often. Values without a mark were called inactive. Activity calls are given as the source filed them. Cut-off read from the data, not from the text of the source: active = growth inhibition above about 70%; inactive = the rest.

As for `C=CCSC(=S)Nc1nc2ccc([N+](=O)[O-])cc2s1`, the growth inhibition in experiment [1] was -4.1%; in experiment [2], 8.9%; in experiment [3] it was 7.45%; in experiment [4], 7.8%; in experiment [5], -10.8%; in experiment [6], -5.9%.

For `O=c1c2ccccc2n2c(=S)[nH]nc2n1-c1ccccc1`, the growth inhibition in experiment [1] was -2.7%; in experiment [2], 3.55%; in experiment [3], -12.2%; in experiment [4], 6.95%; in experiment [5], 0.05%; in experiment [6], -10.8%.

As to `COc1cc(C(CC(=O)O)C(=O)O)c([N+](=O)[O-])cc1OC` (stereo not given), the growth inhibition in experiment [1] is -23.2%; in experiment [2], 1.1%; in experiment [3], 2.2%; in experiment [4], 0%; in experiment [5] it was 24.5%; in experiment [6], 7.4%.

For the molecule `Oc1ccc(O)c(CNc2ccc(C(O)C(F)(F)F)cc2)c1` (stereo not given), the growth inhibition in experiment [1] was 14.9%; in experiment [2], 9.2%; in experiment [3], 16.8%; in experiment [4], 6.45%; in experiment [5], 22.1%; in experiment [6], 15.9%.

In the case of `O=C(F)c1cccc2ccccc12`, the growth inhibition in experiment [1] is -25.9%; in experiment [2] it was -14.7%; in experiment [3] it was -1%; in experiment [4], 7.6%; in experiment [5], -19.6%; in experiment [6] it was -31.3%.

Regarding `CC1(C)CSCC(C)(C)C(=N/N)/C1=N\N`, the growth inhibition in experiment [1] was 6.95%; in experiment [2], 22.7%; in experiment [3] it was -8.35%; in experiment [4], 4.35%; in experiment [5] it was -33%; in experiment [6], -41.3%.

Turning to `OC(c1ccc(Cl)cc1)c1ccccn1` (stereo not given), the growth inhibition in experiment [1] was 1.7%; in experiment [2], -9%; in experiment [3] it was -7.3%; in experiment [4], -17%; in experiment [5], -18.9%; in experiment [6] it was -8.75%.

Consider `CC(C)(C(N)C(=O)O)C(N)C(=O)O` (stereo not given), for which the growth inhibition in experiment [1] is 16.4%; in experiment [2], 4.8%; in experiment [3], -17.4%; in experiment [4], -11.9%; in experiment [5] it was -3.55%; in experiment [6], -8.8%.

As for `C=CCc1cc(OC)c2c(c1)C(O)CC(c1ccc(OC)c(OC)c1)O2` (stereo not given), the growth inhibition was 16.5% in experiment [1]; 1.25% in experiment [2]; 18.6% in experiment [3]; -14.3% in experiment [4]; 22.6% in experiment [5]; -4% in experiment [6].

With `CC(C)(C)C1CCC2c3c([nH]c4ccccc34)C3C(=O)N(c4cc(Br)cc(Br)c4)C(=O)C3C2C1` (stereo not given), the growth inhibition in experiment [1] is 14.3%; in experiment [2], 9.15%; in experiment [3], 7.75%; in experiment [4], 18.9%; in experiment [5], 21.8%; in experiment [6], -46.5%.

With `O=C1c2cccc3c([N+](=O)[O-])ccc(c23)C(=O)N1Cc1cccnc1`, the growth inhibition in experiment [1] was 99.3% (active); in experiment [2], 99.7% (active); in experiment [3], 99.5% (active); in experiment [4] it was 99.3% (active); in experiment [5], 99.3% (active); in experiment [6] it was 99.4% (active).

Consider `O=C(O)c1nc(-c2ccccc2)ncc1-c1nnnn1-c1ccccc1`, for which the growth inhibition is -37.7% in experiment [1]; 3.75% in experiment [2]; -21.9% in experiment [3]; 4.7% in experiment [4]; -18.7% in experiment [5]; -7.1% in experiment [6].

Turning to `CS(=O)(=O)OCCN(CCOS(C)(=O)=O)c1ccc(C=Nc2ccc(C(=O)O)c(O)c2)cc1`, the growth inhibition in experiment [1] was 84.3% (active); in experiment [2], 84.5% (active); in experiment [3] it was 79.5% (active); in experiment [4], 78.7% (active); in experiment [5] it was 19.8%; in experiment [6], 94% (active).

Turning to `CCCSc1nc(C(=O)O)cc(=O)[nH]1`, the growth inhibition in experiment [1] was -8.9%; in experiment [2], -13.8%; in experiment [3], -4.8%; in experiment [4], -44.2%; in experiment [5], -5.1%; in experiment [6], -8.15%.

As for `CC1OC(Cl)CC(NC(=O)C(F)(F)F)C1OC(=O)C(F)(F)F` (stereo not given), the growth inhibition in experiment [1] was -0.55%; in experiment [2], -1.7%; in experiment [3], -5.55%; in experiment [4], -17.8%; in experiment [5] it was 14.2%; in experiment [6], 13.9%.

Take `CCN(CC)CCNC(=O)c1ccc(I)cc1`: the growth inhibition in experiment [1] was -43.4%; in experiment [2], -14.8%; in experiment [3] it was -0.9%; in experiment [4] it was -25.6%; in experiment [5] it was -4.35%; in experiment [6], -30.9%.

As for `NC(=O)c1ccc[n+]([O-])c1`, the growth inhibition in experiment [1] was 15.1%; in experiment [2] it was -0.5%; in experiment [3] it was 6.35%; in experiment [4], 6.6%; in experiment [5] it was 2.65%; in experiment [6], -1.75%.

Turning to `COS(=O)(=O)CC(O)(c1ccccc1)c1ccccc1`, the growth inhibition is 12.7% in experiment [1]; -2.3% in experiment [2]; 48.8% in experiment [3]; -14.6% in experiment [4]; -5.8% in experiment [5]; 6.05% in experiment [6].

Consider `Nc1nc(NCCO)c(NC=O)c(=O)[nH]1`, for which the growth inhibition is -11.6% in experiment [1]; 6% in experiment [2]; -2.6% in experiment [3]; -34.4% in experiment [4]; -13.8% in experiment [5]; -1.35% in experiment [6].

With `Nc1ccc(S(=O)(=O)CCCl)cc1`, the growth inhibition in experiment [1] is 8.7%; in experiment [2] it was 0.95%; in experiment [3] it was 18.5%; in experiment [4], 22.2%; in experiment [5], 13.7%; in experiment [6], 11.6%.
